Measurements published in PubChem BioAssay (NCATS).
Inconclusive results are not listed. Activity calls are given as the source filed them. Unless noted, calls come from the whole dose curve; as a rule, active = well fitted curve in the direction sought with a large enough effect; inconclusive = small, poorly fitted or top-dose-only effect, or another doubt; inactive = no such curve, though single readings can be large; an effect the other way counts as inactive or inconclusive.

Legend:
[1] = MultiTox-Fluor Cytotoxicity Assay - LYMP1-001 - Live Cells (AID 947)
[2] = MultiTox-Fluor Cytotoxicity Assay - LYMP1-002 - Live Cells (AID 955);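 note: cells exposed to compound for 16 hours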
Procedure, shortened: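 Read-out is live-cell protease activity (cell-permeant GF-AFC substrate, fluorescence Ex/Em=405/510), where a decrease indicates acute toxicity. Human lymphoblastoid cells were treated 16 hours at 37 C in a concentration series, and AC50 values came from standard Hill modelling.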

[3] = MultiTox-Fluor Cytotoxicity Assay - LYMP1-003 - Dead Cells (AID 961);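 note: cells exposed to compound for 16 h at 37 °C; nearly all actives have a fitted effect of over 70% in size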
Procedure, shortened: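 Human lymphoblastoid LYMP1-003 cells (2500/well) were treated with compounds for 16 hr at 37 C in complete medium. Dead-cell protease release was read by bis-AAF-R110 fluorescence (Ex/Em 485/520). AC50 came from Hill fits, normalized to DMSO and 15 uM tetraoctylammonium bromide.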

[4] = MultiTox-Fluor Cytotoxicity Assay - LYMP1-003 - Live Cells (AID 962);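 note: cells exposed to compound for 16 hours at 37 °C; cytotoxic hits lower the live-cell protease signal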
Procedure, shortened: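 qHTS, 1536-well; 2500 cells/well LYMP1-003; 5 hr 37 C settle; cpd 16 hr 37 C; MultiTox-Fluor reagent 60 min RT; live-cell protease fluor. 405/510; Hill-fit AC50; tetraoctylammonium bromide pos. ctrl.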

[5] = Cell Viability - LYMP1-003 - Assay at 24 hr (AID 963)
Procedure, shortened: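 Cells seeded at 2500/well, 5 hr at 37 C; compounds added; 24 hr at 37 C; CellTiter-Glo added, 30 min room temperature; luminescence read. Decrease in ATP taken as cytotoxicity, AC50 from Hill modelling.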

[6] = Cell Viability - LYMP1-003 - Assay at 40 hr (AID 964); note: series mostly up to about 92 µM; nearly all actives have a fitted effect of over 60% in size
Procedure, shortened: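 Cells were seeded at 2500 per well and incubated 5 hr at 37 C. Compounds were added across a concentration series and left 40 hr at 37 C. CellTiter-Glo was added for 30 min at room temperature before luminescence reading.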

[7] = Cell Viability - LYMP2-003 (AID 965);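 note: cells exposed to compounds for 24 h before reading; nearly all actives have a fitted effect of over 50% in size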
Procedure, shortened: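 CellTiter-Glo luminescence (cellular ATP) after 24 h compound exposure at 37 C in complete medium; 2500 cells/well, 5 h settling beforehand. Concentration-response fitted to standard Hill equation for AC50. Tetraoctylammonium bromide served as positive control.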

[8] = Cell Viability - LYMP2-004 (AID 966); note: nearly all actives have a fitted effect of over 65% in size
Procedure, shortened: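 Cells seeded 2500/well, rested 5 hr at 37 C, dosed across a concentration series, incubated 24 hr at 37 C, then CellTiter-Glo added for 30 min at room temperature and luminescence read. Hill fitting gave AC50.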

[9] = Cell Viability - LYMP2-005 (AID 967); note: series mostly up to about 92 µM
Procedure, shortened: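 Steps: seed 2500 LYMP2-005 cells/well, incubate 5 h at 37 C, add compound, incubate 24 h at 37 C, add CellTiter-Glo, wait 30 min at RT, read luminescence. Concentration-response data fitted to Hill equation for AC50.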

[10] = molecular target: Pyruvate kinase PKM (Homo sapiens) (UniProt P14618); experiment: qHTS Assay for Activators of Human Muscle Pyruvate Kinase (AID 954; active = well fitted curve in the direction sought with a large enough effect, not every such curve was filed as active)
Pyruvate kinase PKM (Homo sapiens), sequence (P14618 whole entry, looked up): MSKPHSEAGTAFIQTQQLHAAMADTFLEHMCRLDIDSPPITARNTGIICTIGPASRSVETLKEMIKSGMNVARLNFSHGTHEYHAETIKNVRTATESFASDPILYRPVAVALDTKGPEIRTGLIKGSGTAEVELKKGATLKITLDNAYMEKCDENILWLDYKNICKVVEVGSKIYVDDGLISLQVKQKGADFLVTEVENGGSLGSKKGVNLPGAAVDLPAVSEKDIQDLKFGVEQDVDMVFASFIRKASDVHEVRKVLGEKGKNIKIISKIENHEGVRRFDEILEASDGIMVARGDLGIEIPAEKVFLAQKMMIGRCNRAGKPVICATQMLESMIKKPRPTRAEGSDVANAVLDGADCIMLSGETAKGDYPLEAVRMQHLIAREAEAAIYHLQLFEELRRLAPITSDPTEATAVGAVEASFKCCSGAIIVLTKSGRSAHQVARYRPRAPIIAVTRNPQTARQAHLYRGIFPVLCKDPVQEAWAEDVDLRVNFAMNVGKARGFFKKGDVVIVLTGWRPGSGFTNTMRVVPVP
Procedure, shortened: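 Luminescence from a luciferase ATP-detection/stop reagent reported PKM2 activity. Reactions contained 0.1 nM purified human enzyme, 0.5 mM PEP, 0.1 mM ADP and 7 mM MgCl2 at pH 7.2, run 1 h at RT.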

Measured: outcome

O=C(c1ccccc1)C(O)c1ccccc1 (stereo not drawn)
not listed: [10]
inactive: all other assays above

CC1CC(OC(=O)c2ccccc2O)CC(C)(C)C1 (stereo not drawn)
not listed: [10]
inactive: all other assays above

Nc1ccc(S(=O)(=O)c2ccc(N)cc2)cc1
not listed: [10]
inactive: all other assays above

O=C1C(c2[nH]c3ccccc3c2O)=Nc2ccccc21
not listed: [10]
inactive: all other assays above

CCCCOC(=O)c1ccc(N)cc1
not listed: [10]
inactive: all other assays above

Cc1cc(C)nc(NS(=O)(=O)c2ccc(N)cc2)n1
not listed: [10]
inactive: all other assays above

COc1ccc(O)cc1
not listed: [10]
inactive: all other assays above

CC(=O)Nc1ccc(C(=O)O)cc1
not listed: [10]
inactive: all other assays above

CC(=O)Nc1cccc(O)c1
not listed: [10]
inactive: all other assays above

C=CCNC(N)=S
not listed: [10]
inactive: all other assays above

CN1C(C)(C)CCCC1(C)C
inactive: [10]

Cc1c(N(C)C)c(=O)n(-c2ccccc2)n1C
not listed: [10]
inactive: all other assays above

CC(=O)OCC(COC(C)=O)OC(C)=O
not listed: [10]
inactive: all other assays above

CCN(CC)C(=O)c1cccc(C)c1
not listed: [10]
inactive: all other assays above

CC(=O)Nc1ccccc1
not listed: [10]
inactive: all other assays above

CC(=O)NS(=O)(=O)c1ccc(N)cc1
not listed: [1] | [10]
inactive: all other assays above

O=C(O)CCCCC1CCSS1 (stereo not drawn)
not listed: [10]
inactive: all other assays above

CCCCCC(N)=O
not listed: [10]
inactive: all other assays above

O=C1c2cccc(O)c2C(=O)c2c(O)cccc21
not listed: [7] | [10]
inactive: all other assays above

CCCCCCCC(=O)OCC(COC(=O)CCCCCCC)OC(=O)CCCCCCC
not listed: [10]
inactive: all other assays above

FC(F)(F)C(Cl)Br (stereo not drawn)
not listed: [10]
inactive: all other assays above

CCCC(O)C(CC)CO (stereo not drawn)
not listed: [10]
inactive: all other assays above

Cc1cc(=O)[nH]c(=S)[nH]1
not listed: [10]
inactive: all other assays above

NC(=O)CC[C@@H](N)C(=O)O
inactive: [10]
